# Measured values reported in PubChem BioAssay (NCATS).
# Results filed as inconclusive are left out. Activity calls are given as the source filed them. Calls come from the whole dose curve; as a rule, active = well fitted cell-killing curve with a large enough effect; inconclusive = small, poorly fitted or top-dose-only effect, or effect the other way; inactive = no such curve, though single readings can be large or run the other way.
# Experiment: Quantitative High-Throughput drug screen in 47 multiple myeloma cell lines against the NCATS MIPE library collection: MM1R_ATCC cell viability assay (AID 1918981); note: nearly all actives have a fitted effect of over 35% in size
# Conditions: MM1R multiple myeloma cells, CellTiter-Glo viability, 48 h; series mostly up to 45.8 µM
# Excerpt: PI: Beverly A. Mock Ph.D.
# Laboratory of Cancer Biology and Genetics,
# Center for Cancer Research, National Cancer Institute,
# National Institute of Health, Bethesda, Maryland
# Drug resistance and disease progression are common in multiple myeloma (MM) patients, underscoring the need for new therapeutic combinations. […] We hypothesized that effective combinations would reduce MYC expression and enhance p16 activity. […] These preclinical data identify potentially useful drug combinations for evaluation in drug-resistant MM and reveal potential mechanisms of combined drug sensitivity.
# Described herein is the primary MIPE qHTS used to cherrypick compounds. Validated compounds were then further tested for potential synergistic activiy.
# [1] Peat TJ, Gaikwad SM, Dubois W, Gyabaah-Kessie N, Zhang S, Gorjifard S, Phyo Z, Andres M, Hughitt VK, Simpson RM, Miller MA, Girvin AT, Taylor A, Williams D, D'Antonio N, Zhang Y, Rajagopalan A, Flietner E, Wilson K, Zhang X, Shinn P, Klumpp-Thomas C, McKnight C, Itkin Z, Chen L, Kazandijian D, Zhang J, Michalowski AM, Simmons JK, Keats J, Thomas CJ, Mock BA. Drug combinations identified by high-throughput screening promote cell cycle transition and upregulate Smad pathways in myeloma. Cancer Lett. 2023 Aug 1;568:216284. doi: 10.1016/j.canlet.2023.216284. Epub 2023 Jun 24. PMID: 37356470; PMCID: PMC10408729.
# SEQUENCE No. (e.g., 1, 2, 3, etc.); […] (e.g., Cells, Incubation, Reagent, etc.); VALUE and DESCRIPTION.
# 1; Cells; 5 uL; white, solid bottom 1536-well Greiner assay plate.
# 2; Compounds; 23 nL; Kalypsis pin tool (Wako USA) equipped with a 1536-well pin head to transfer to the assay plates.
# 3; Incubation; 48 hours; 37C incubation.
# 4; Reagent;5uL; CellTiter Glo (Promega).
# 5; Detector; 425V; Luminescence; Viewlux PerkinElmer.
# NOTES (numbers refer to Sequence numbers above)
# 1. The cell-based screening methods employed in this study were like those previously published. Briefly, the corresponding myeloma cell lines were screened in 1,536-well plates with 500 cells, 5-uL per well for inhibition of cell viability (assessed by measuring ATP levels with CellTiterGlo).
# 2. NCATS MIPE 4.0 library of approved and investigational drugs were added using the Kalypsis pin tool. Wells treated with DMSO only for 100% viability and media only for 0% viability were used as controls.
# 3. The assay plates were covered and incubated for 48 hours in a 37C, 5% CO2 incubator with controlled humidity.
# 4. After 48 hours, CellTilter-GloTM luminescent substrate mix (Promega) reagent was added to the assay plate and plates we incubated for 5 min at room temperature.
# 5. Signal was measured as median relative luminescence units on a ViewLux (PerkinElmer) multiplate reader.
# [1] Heske CM, Davis MI, Baumgart JT, Wilson K, Gormally MV, Chen L, Zhang X, Ceribelli M, Duveau DY, Guha R, Ferrer M, Arnaldez FI, Ji J, Tran HL, Zhang Y, Mendoza A, Helman LJ, Thomas CJ. Matrix Screen Identifies Synergistic Combination of PARP Inhibitors and Nicotinamide Phosphoribosyltransferase (NAMPT) Inhibitors in Ewing Sarcoma. Clin Cancer Res. 2017 Dec 1;23(23):7301-7311. doi: 10.1158/1078-0432.CCR-17-1121. Epub 2017 Sep 12. PMID: 28899971; PMCID: PMC6636827.
# Potency is the fitted concentration of half-maximal effect.
row,Structure (SMILES),Potency
1,Cc1ccccc1C(OCCN(C)C)c1ccccc1 (stereo not given),inactive
2,c1ccc([C@H]2CN3CCSC3=N2)cc1,inactive
3,COc1cc2nccc(Oc3ccc(NC(=O)NC4CC4)c(Cl)c3)c2cc1C(N)=O,1.18 µM (active)
4,COCCNCCCn1c(C(=O)CF)c(-c2ccc(C)cc2)c2c(N)ncnc21,2.64 µM (active)
5,CS(=O)(=O)Oc1ccc2c(NC(N)=O)c(C(=O)c3ccc(Cl)cc3Cl)oc2c1,inactive
6,O=C(O)CCc1ccc(NCc2cccc(Oc3ccccc3)c2)cc1,inactive
7,Cc1oncc1C(=O)Nc1ccc(C(F)(F)F)cc1,inactive
8,O=C1CCCC2=C1C(c1[nH]ncc1Cl)N=C(Nc1nc3ccccc3o1)N2 (stereo not given),inactive
9,CCOC(=O)C1=C[C@]2(CC)CCCN3CCc4c(n1c1ccccc41)[C@@H]32,11.8 µM (active)
10,CO[C@@H]1[C@H](N(C)C(=O)c2ccccc2)C[C@H]2O[C@]1(C)n1c3ccccc3c3c4c(c5c6ccccc6n2c5c31)C(=O)NC4,2.09 µM (active)
11,O=c1n(CCCN2CCN(c3cccc(Cl)c3)CC2)nc2ccccn12,inactive
12,Cc1ccccc1C(C(=O)NC1CCCC1)N(C(=O)Cn1cnc2ccccc21)c1cccc(F)c1 (stereo not given),inactive
13,O=C1[C@H](Cc2ccc(O)cc2)N2C(=O)CCN(C(=O)NCc3ccccc3)[C@H]2CN1Cc1cccc2ccccc12,3.32 µM (active)
14,NNCCc1ccccc1,6.62 µM (active)
15,CC1(C)CNc2cc(NC(=O)c3cccnc3NCc3ccncc3)ccc21,20.9 µM (active)
16,CCOc1cc(N2CCC(O)CC2)ccc1Nc1ncc2c(n1)N(C)c1ccccc1C(=O)N2C,16.6 µM (active)
17,Cc1ccnc(NS(=O)(=O)c2ccc(NC(=O)Nc3ccc(S(=O)(=O)Nc4nccc(C)n4)cc3)cc2)n1,inactive
18,Cc1cc([C@@H](C)Nc2ccccc2C(=O)O)c2nc(N3CCOCC3)cc(=O)n2c1,27 µM (active)
19,COc1ccc(-c2ccc3c(N4CCOCC4)nc(N4C[C@@H](C)O[C@@H](C)C4)nc3n2)cc1CO,0.833 µM (active)
20,O=NN(CCCl)C(=O)NCCCl,inactive

row,Structure (SMILES),Potency
1,CCOc1cc(C=C2C(=O)N(c3ccccc3)N=C2C)cc(Cl)c1OCC(=O)OC,23.5 µM (active)
2,O=C1CCc2cc(OCCCCc3nnnn3C3CCCCC3)ccc2N1,inactive
3,CCn1c(-c2nonc2N)nc2cnc(Oc3cccc(NC(=O)c4ccc(OCCN5CCOCC5)cc4)c3)cc21,16.6 µM (active)
4,CCOc1ccc(Cc2cc([C@@H]3O[C@H](CO)[C@@H](O)[C@H](O)[C@@H]3O)ccc2Cl)cc1,inactive
5,NCCCC(N)(C(=O)O)C(F)F (stereo not given),inactive
6,OCCC#Cc1nc(-c2ccc(F)cc2)c(-c2ccncc2)n1CCCc1ccccc1,inactive
7,CCC(=O)N[C@H]1CC[C@H](C(=O)N(C)c2ccc(-c3nc4ccccc4o3)cc2)C1,3.72 µM (active)
8,NC(=O)c1cnccn1,inactive
9,OCCn1cc(-c2cnc3nnn(Cc4ccc5ncccc5c4)c3n2)cn1,18.7 µM (active)
10,Cc1cc(C=c2sc3nc4ccccc4n3c2=O)c(C)n1-c1ccccc1,7.43 µM (active)
11,NC(=O)C1CCCc2c1[nH]c1ccc(Cl)cc21 (stereo not given),14.8 µM (active)
12,CCN(c1ccccc1)c1cc(NC)[n+](C)c(C)n1,16.6 µM (active)
13,Cc1c(CN2CCN(C(=O)C(C)C)CC2)sc2c(N3CCOCC3)nc(-c3cnc(N)nc3)nc12,0.0469 µM (active)
14,Oc1ccc(C2CNCCc3c2cc(O)c(O)c3Cl)cc1 (stereo not given),inactive
15,O=c1ncn2nc(Sc3ccc(F)cc3F)ccc2c1-c1c(Cl)cccc1Cl,16.6 µM (active)
16,CCn1cc(C(=O)O)c(=O)c2cc(F)c(N3CCNC(C)C3)c(F)c21 (stereo not given),inactive
17,CNC(=O)c1ccc(N2C(=S)N(c3ccc(C#N)c(C(F)(F)F)c3)C(=O)C2(C)C)cc1F,inactive
18,O=C(Nc1cccnc1)N1CCC(Cc2cccc(Oc3ccc(C(F)(F)F)cn3)c2)CC1,13.2 µM (active)
19,CN1CCN(CCCN2c3ccccc3Sc3ccc(C(F)(F)F)cc32)CC1,inactive
20,Cc1cc2c(C(C)C)c(O)c(O)c(C=O)c2c(O)c1-c1c(C)cc2c(C(C)C)c(O)c(O)c(C=O)c2c1O,13.2 µM (active)
